# POLB inh = DNA polymerase beta (human) inhibition; P06746; Pol beta primer extension/strand displacement, fluorescence kinetic; Potency, µM (top dose mostly 114 µM), for inactives: top-dose activity change, negative = inhibition, most hits filed as inhibitors; actives 1.3% (n = 340,000); note: % is set by controls: 0 for no effect and ±100 for the full control effect
#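 Pol beta (10 nM) and compounds were preincubated 15 min at room temperature, then 50 nM substrate (final) started primer extension/strand displacement. Reads were taken at 0 and 10 min; concentration-response data were fitted to a four-parameter Hill equation.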
# WRN inhibitor = inhibitors of human WRN helicase. Q14191. WRN helicase unwinding, fluorescent forked duplex, kinetic. Potency, µM (titrated, usually from 114 µM), for inactives: at the top dose activity change, negative = inhibition, most hits filed as inhibitors. actives 0.46% (n = 360,000). AID 651768; note: % is set by controls: 0 for no effect and ±100 for the full control effect; nearly all actives have a fitted effect of over 55% in size
#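 Kinetic fluorescence helicase assay: unwinding of a quenched forked DNA duplex (100 nM final) with 2 mM ATP final raises red fluorescence (525/598 nm). Compounds sat 15 min at room temperature with 20 nM WRN beforehand.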
# POLI inh = inhibitors of human DNA polymerase iota | Q9UNA4 | Pol iota fluorescent replication assay, 10 min | Potency, µM (highest dose often 115 µM), inactives show at the top dose activity, negative = inhibition, hits mostly inhibitors | actives 1% (n = 390,000)
#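 Fluorescent replication assay read twice, at 0 min and 10 min after adding 50 nM (final) substrate. Enzyme (10 nM) and compounds were first incubated 15 min at room temperature; enzyme-free buffer wells were negative controls.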
# FEN1 inh = human FEN1 inhibition | P39748 | Recombinant FEN1 flap cleavage, fluorescence, 15 min | Potency, µM (doses to about 114 µM), inactives show top-dose activity change, negative = inhibition, hits mostly inhibitors | actives 0.35% (n = 390,000) | AID 588795; note: % is set by controls: 0 for no effect and ±100 for the full control effect; nearly all actives have a fitted effect of over 65% in size
#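 In this screen, 50 nM flap DNA substrate was added to 10 nM FEN1 pretreated with compound for 15 min at room temperature; cleavage was followed with reads at 0 and 15 min, and Hill fitting gave concentration–response parameters.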
# POLK inh = DNA polymerase kappa (human) inhibition. purified Pol kappa, fluorescent DNA synthesis assay, 10 min. actives 0.53% (n = 400,000). AID 588579. Potency, µM (highest dose often 107 µM), inactives show top-dose activity, negative = inhibition, hits mostly inhibitors. Q9UBT6; note: % is set by controls: 0 for no effect and ±100 for the full control effect
#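 Pol kappa 10 nM + cpd, 15 min RT; start w/ substrate 50 nM final; fluorescence kinetic read, 0 and 10 min. Neg ctrl: buffer, no enzyme.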
# POLH inh = blocks human DNA polymerase eta activity | Q9Y253 | recombinant Pol eta, fluorescent DNA replication assay | Potency, µM (doses to about 114 µM), for the others: at the top dose activity change, negative = inhibition, most hits filed as inhibitors | actives 1.2% (n = 390,000) | AID 588591; note: % is set by controls: 0 for no effect and ±100 for the full control effect
#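 Pol eta at 10 nM preincubated with compounds 15 min at room temperature; reaction started with fluorescent substrate (50 nM final) and read kinetically at 0 and 10 min.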
# TbPGK inh = TbPGK inhibition, hit validation; shares compounds with POLK inh; TbPGK coupled GAPDH assay, Kinase-Glo luminescence; Potency, µM (doses to about 57.5 µM), without a hit: top-dose activity change, negative = inhibition, actives largely listed as inhibitors; actives 79% (n = 500); note: % is set by controls: 0 for no effect and ±100 for the full control effect; nearly all actives have a fitted effect of over 65% in size
# POLI cherry-pick = Inhibitors of human DNA polymerase iota, confirmation; shares compounds with POLK inh; Pol iota primer extension, TAMRA/BHQ fluorescence; Potency, µM, hits mostly inhibitors; actives 77% (n = 1,500); AID 720496
# Active calls of the source: *; ? = inconclusive; · = no result shown; [ ] = another dose, or the depositor's remark. The list is not random: actives were taken first. Their share in the collection is about 2.4%. Calls come from the whole dose curve; as a rule, active = well fitted curve in the direction sought with a large enough effect; inconclusive = small, poorly fitted or top-dose-only effect, or another doubt; inactive = no such curve, though single readings can be large; an effect the other way counts as inactive or inconclusive. Potency is the fitted concentration of half-maximal effect.
SMILES,POLB inh,WRN inhibitor,POLI inh,FEN1 inh,POLK inh,POLH inh,POLI cherry-pick,others
CCS(=O)(=O)N1CCc2cc(C(=O)N3CCN(c4cccc(C(F)(F)F)c4)CC3)ccc21,-4%,·,19%,-3%,1%,-18%,·,
COc1cccc(C(=O)O/N=C(\N)c2ccccn2)c1,16%,3%,-10%,-2%,-6%,-1%,·,TbPGK inh=15µM*
COc1ccc(CN(Cc2ccccc2)C(=O)CN2CCN(C)CC2)cc1COc1ccc(NC(C)=O)cc1,·,·,?,-23%,-11%,·,·,
O=C(O)CCN1CC2([N+](=O)[O-])CC=C(OCCO)C([N+](=O)[O-])(C1)C2 (stereo unspecified),0%,5%,?,2%,-4%,-6%,·,
COc1ccc(CCN2C(=O)N(c3cccc(C)c3)C(=O)C2CC(=O)Nc2ccccc2)cc1OC (stereo unspecified),31%,·,-11%,-15%,-3%,-7%,·,
CCOc1ccc(-c2nc(SCC(=O)Nc3cc(F)ccc3F)n3[nH]c(=O)cc3n2)cc1,4.5µM*,·,0%,-21%,15%,-6%,·,TbPGK inh=5.8µM*
Cc1cnc2ccc3ccccc3c2c1C,·,·,26%,?,0%,·,·,
CC[N+](CC)(CC)CCOc1ccc(/C=C\c2ccccc2)cc1,·,·,·,·,-7%[19.4 µM],·,·,
O=C(N/N=C\c1ccc(OC(=O)c2cccs2)cc1)c1ccc(Cl)cc1,3.2µM*,-10%[11.6 µM],?,-35%,-7%,3.2µM*,?,
CCn1c(C)cc(C(=O)COC(=O)c2ccccc2[N+](=O)[O-])c1C,·,3%,3%,4%,-5%,-19%,·,TbPGK inh=15µM*
C=CCn1c(=O)[nH]c2cc(C(=O)N3CCN(c4ccc(C(C)=O)cc4)CC3)ccc2c1=O,35µM*,?,?,-3%,?,?,47*,
Cc1ccc(O)c(N=Nc2ccccc2)n1,-13%[57.1 µM],-4%,-9%[58.9 µM],-5%,6%[60.1 µM],-2%[57.1 µM],·,TbPGK inh=15µM*
Cc1ccc(S(=O)(=O)N2C(c3ccc(Cl)c(Cl)c3)CC=C(C(=O)O)C2c2ccc(Cl)cc2)cc1 (stereo unspecified),·,-6%,·,·,·,·,·,
O=C1[C@H](Cc2ccccc2)NC/C=C\C[C@H](c2ccc(Cl)cc2)N1Cc1ccc(Cl)cc1,·,·,7%,?,-22%,·,·,
Cc1cccc(OCCn2c(CCNC(=O)C3CCCCC3)nc3ccccc32)c1,·,·,?,-23%,-24%,·,·,
C/C(=N\NC(=O)c1ccccc1NC(=O)c1ccc(Cl)cc1)c1ccncc1,4%,-1%,50%,-2%,-2%,-17%,·,TbPGK inh=6.5µM*
O=C(Cc1ccc(OCc2ccccn2)cc1)NO,·,·,55%,-14%,-21%,·,·,
CNc1ccc(/C=C(\CCC(=O)O)c2nc3ccccc3s2)cc1[N+](=O)[O-],32µM*,?,-1%,-9%,-15%,13µM*,42*,
COc1ccc(CC(=O)NCC(c2cccs2)S(=O)(=O)c2ccc(Cl)cc2)cc1 (stereo unspecified),7.9µM*,·,-4%,-21%,-7%[60.1 µM],-25%,·,TbPGK inh=6.5µM*
Cc1ccc(-n2nc(C)c3c(C(=O)O)cc(C)nc32)cc1,17%,·,?,0%,-28%,2%,·,
C=CCn1c(=O)n(C2OC(CO)C(O)C2O)c2nc(N)[nH]c(=O)c21 (stereo unspecified),·,·,·,·,14%[60.1 µM],·,·,
COc1cccc2c1NC(C(=O)O)C1CC=CC21 (stereo unspecified),1.8µM*,13µM*,1µM*,25µM*,7.9µM*,2.5µM*,·,TbPGK inh=8.2µM*
COc1cc(C(CCN2CCCC2)c2c(OC)cc(OC)c3c2OC(=O)CC3c2ccc(N(C)C)cc2)cc(OC)c1OC (stereo unspecified),·,·,8%,5%,-2%,·,·,
COc1cc([N+](=O)[O-])ccc1NC(=O)COC(=O)c1ccc(NC(N)=O)cc1,?,-16%[11.6 µM],-18%,?,-8%,?,42*,
N[C@](CC1c2ccccc2Oc2ccccc21)(C(=O)O)[C@H]1C[C@@H]1C(=O)O,·,·,·,·,6%[19.4 µM],·,·,
SMILES,POLB inh,WRN inhibitor,POLI inh,FEN1 inh,POLK inh,POLH inh,POLI cherry-pick,others
Cc1[nH]n(-c2ccccc2)c(=O)c1C(c1ccccc1[N+](=O)[O-])C(C#N)C#N (stereo unspecified),28%,-7%,6%,0%,4%,-7%,·,
C/C1=C\[C@@H](O)C(C(C)C)C(OC(=O)c2ccc(O)cc2)C/C(C)=C/CC1 (stereo partly specified),·,·,·,·,-4%[60.1 µM],·,·,
CC(=O)OCC1=C[C@H]2[C@@H]3C(C)(C)[C@]3(OC(C)=O)C[C@@H](C)[C@]2(O)[C@@H]2C=C(C)C(=O)[C@@]2(O)C1,·,·,·,·,-8%[12 µM],·,·,
COc1ccc(N(C(=O)c2snc(C(N)=O)c2N)C(C(=O)NC2CCCC2)c2cccs2)cc1OC (stereo unspecified),?,-15%[11.6 µM],8.9µM*,6%,-18%,?,?,
Cc1cccc(N2CCN(C(=O)c3cnn(-c4ccccc4)c3C3CCN(C(=O)OC(C)(C)C)CC3)CC2)c1C,-6%,·,-3%,-14%,1%,-11%,·,
CN(C)C(=O)n1nnnc1Cc1ccc(-c2ccccc2)cc1,·,·,·,·,-13%[60.1 µM],·,·,
CC(C)(C)OC(=O)N1CCC(c2c(C(=O)NCc3cccc(Cl)c3)cnn2-c2ccc(F)cc2)CC1,-28%,·,-4%,-6%,-8%,-20%,·,
Cc1ccc2c(=O)cc(CSc3ccccc3)[nH]c2c1C,34%,·,-22%,-17%,-10%[60.1 µM],-3%,·,
C=C(C)C(=O)Nc1ccc(OC(F)(F)C(F)F)c(NC(=O)C(=C)C)c1,32µM*,?,4%,-1%,?,18µM*,·,TbPGK inh=6.5µM*
CC1(C)OC[C@@H]2O[C@@]3(C(=O)O)OC(C)(C)O[C@@H]3[C@@H]2O1,·,·,·,·,6%[19.4 µM],·,·,
CC(C)n1cnc2c(Nc3cccc(Cl)c3)nc(NCCCO)nc21,26%,-2%,-6%,?,-23%,-10%,·,
COc1cccc(Cn2c(=O)c(-c3cc(F)cc(F)c3)nc3cnc(N(C)C)nc32)c1,·,·,·,·,-3%[60.1 µM],·,·,
Cc1ccccn1,·,·,·,·,2%[19.4 µM],·,·,
O=C(O)C1OC(Oc2c(-c3ccc(O)c(O)c3)oc3cc(O)cc(O)c3c2=O)C(O)C(O)C1O (stereo unspecified),8.9µM*,?,22µM*,11µM*,14µM*,6.3µM*,·,TbPGK inh=10µM*
